This is an account of results in PubChem BioAssay (NCI).

Among the test systems are NCI-H23 lung; NCI-H226 lung; NCI-H322M lung; HOP-62 NSCLC; NCI-H460 lung; HOP-92 NSCLC; NCI-H522 lung; A549/ATCC NSCLC; 786-0 renal; DU-145 prostate; MALME-3M melanoma; MDA-MB-231 breast; RXF 393 renal; SF-268 CNS; SF-295 CNS; SF-539 CNS; UACC-257 melanoma; M14 melanoma; K-562 leukemia; COLO 205 colon.
What all share (assay): NCI-60 one-dose screen, 48 h (100 = growth as untreated, 0 = no growth, -100 = all killed)
Common to all, as to details: 10 µM unless noted

This is part of a sample that, as a whole, favours compounds with a hit. Of some 83,000 tested, about 20% had one in any assay.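 How to read the values: 0–100, growth inhibition (40 = 60% inhibited); 0, no net growth; -100 to 0, cell death (-40 = 40% of starting cells died; -100 = all dead).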 A number with no mark means an inactive call. The source made the active and inactive calls. Rule for the calls: active = growth percent below 10; inactive = the rest.

Take `C=C1C(=O)O[C@H]2[C@H]1CC/C(COC(=O)c1cccc3ccccc13)=C\CC[C@@]1(C)O[C@@H]21`: the growth in the test with NCI-H23 lung is 0.789% (active); with NCI-H226 lung, -79.9% (active); in the test on NCI-H322M lung it was 36.8%; in the test on HOP-62 NSCLC it was -45.7% (active); with NCI-H460 lung it was 7.53% (active); in the test with HOP-92 NSCLC it was -67.9% (active). In addition, the growth is -84.5% (active) in the test on NCI-H522 lung; -55% (active) in the test on A549/ATCC NSCLC; -77.9% (active) in the test on 786-0 renal; -95.1% (active) with DU-145 prostate; -74.5% (active) with MALME-3M melanoma; -67.7% (active) with MDA-MB-231 breast. The growth with RXF 393 renal was -89.6% (active); in the test with SF-268 CNS, -66.4% (active); with SF-295 CNS it was 47.8%; in the test on SF-539 CNS, -93.1% (active); in the test on UACC-257 melanoma, -13.9% (active); in the test on M14 melanoma it was -58.7% (active).
Regarding `CC(CN(C)C)CN1c2ccccc2CCc2ccccc21` (centres undefined), the growth in the test on NCI-H23 lung was 83.3%; with NCI-H226 lung, 100%; with NCI-H322M lung it was 77.1%; with HOP-62 NSCLC, 96.4%; with NCI-H460 lung, 103%; in the test on HOP-92 NSCLC it was 38.9%. The growth was 80.2% in the test on NCI-H522 lung; 94.4% in the test with A549/ATCC NSCLC; 64.3% in the test with 786-0 renal; 106% in the test with DU-145 prostate; 65.4% in the test with K-562 leukemia; 88.8% in the test with MALME-3M melanoma. The growth is 85.9% in the test with MDA-MB-231 breast; 93% in the test on SF-268 CNS; 87.5% in the test with SF-295 CNS; 90.5% in the test with SF-539 CNS; 105% in the test with UACC-257 melanoma; 52.3% in the test on M14 melanoma.
Take `CCOC(=O)C(C)(CSSCC(C)(NC(=O)c1ccc2ccccc2c1)C(=O)OCC)NC(=O)c1ccc2ccccc2c1` (centres undefined): the growth is 98.3% in the test on NCI-H23 lung; 97.9% in the test on NCI-H226 lung; 96.7% in the test with NCI-H322M lung; 105% in the test with HOP-62 NSCLC; 102% with NCI-H460 lung; 105% in the test with HOP-92 NSCLC. The growth in the test on NCI-H522 lung is 92.9%; in the test with A549/ATCC NSCLC it was 26.4%; in the test on COLO 205 colon, 121%; in the test with DU-145 prostate, 117%; in the test with K-562 leukemia, 91.1%; with MALME-3M melanoma, 115%. For the same molecule, the growth is 114% with MDA-MB-231 breast; 102% in the test with SF-268 CNS; 96.2% with SF-295 CNS; 114% in the test with SF-539 CNS; -17.8% (active) with UACC-257 melanoma; 114% in the test on M14 melanoma.
As for `O=C(CSc1nnc(-c2ccccc2)o1)Nc1ccc(C(=O)/C=C/c2ccccc2)cc1`, the growth is 77.6% in the test on NCI-H23 lung; 85.4% in the test on NCI-H226 lung; 71.1% with NCI-H322M lung; 72.4% in the test on HOP-62 NSCLC; 48.4% with NCI-H460 lung; 60.6% in the test with HOP-92 NSCLC. The growth with NCI-H522 lung is 65.2%; in the test with A549/ATCC NSCLC it was 60.3%; in the test on 786-0 renal, 84.8%; in the test on DU-145 prostate, 62.7%; in the test with K-562 leukemia, 8.02% (active); in the test with MALME-3M melanoma it was 69.8%. Besides, the growth was 83.9% in the test on MDA-MB-231 breast; 93.1% with RXF 393 renal; 65.8% in the test with SF-268 CNS; 77.3% in the test with SF-295 CNS; 84.7% with SF-539 CNS; 113% in the test on UACC-257 melanoma. The growth in the test on M14 melanoma was 66.4%.
`Nc1ncnc2c1c(-c1ccc(Oc3ccccc3)cc1)nn2C[C@H]1SSC[C@@H]1O`: the growth in the test with NCI-H23 lung is 53.2%; in the test on NCI-H226 lung, 22.9%; with NCI-H322M lung, 46.9%; in the test with HOP-62 NSCLC it was 49.7%; with NCI-H460 lung, 22%; in the test with HOP-92 NSCLC, -2.99% (active). Further, the growth with NCI-H522 lung is -3.56% (active); with A549/ATCC NSCLC it was 31%; in the test on 786-0 renal, 66.2%; with DU-145 prostate, 48%; with K-562 leukemia, 5.41% (active); in the test on MALME-3M melanoma it was -48.4% (active). For the same molecule, the growth with MDA-MB-231 breast is 61.4%; with RXF 393 renal, 28.7%; in the test on SF-268 CNS it was 43.4%; in the test on SF-295 CNS, 48.4%; with SF-539 CNS it was 38%; in the test with UACC-257 melanoma, 9.88% (active). Besides, the growth in the test with M14 melanoma was -90% (active).
As for `COc1ccc(-c2cnc(-c3ccc(F)cc3)[nH]2)cc1`, the growth is 88.2% in the test on NCI-H23 lung; 85.4% in the test on NCI-H226 lung; 213% in the test on NCI-H322M lung; 46.5% in the test with HOP-62 NSCLC; 103% with NCI-H460 lung; 82.5% in the test with HOP-92 NSCLC. In addition, the growth with NCI-H522 lung was 85.9%; with A549/ATCC NSCLC, -55.7% (active); in the test on DU-145 prostate it was 113%; in the test with K-562 leukemia it was 57.1%; in the test on MALME-3M melanoma, 288%; in the test with MDA-MB-231 breast, 100%. Also, the growth in the test with SF-268 CNS is 92.6%; in the test on SF-295 CNS, 96.6%; with SF-539 CNS, 105%; in the test with UACC-257 melanoma, -25.1% (active); in the test on M14 melanoma, -17.3% (active).
As to `COc1ccc2c(c1)nnn1c3ncccc3c(N=O)c21`, the growth with NCI-H23 lung was -23.8% (active); in the test on NCI-H226 lung, -57.7% (active); with NCI-H322M lung it was 31%; in the test on HOP-62 NSCLC, -41.7% (active); with NCI-H460 lung, -70% (active); with HOP-92 NSCLC, -49.2% (active). In addition, the growth was -85.7% (active) with NCI-H522 lung; 6.65% (active) in the test with A549/ATCC NSCLC; -63.1% (active) in the test with 786-0 renal; -56.1% (active) with DU-145 prostate; -75% (active) in the test with K-562 leukemia; -8.37% (active) with MALME-3M melanoma. Besides, the growth in the test on MDA-MB-231 breast was -31.2% (active); with SF-268 CNS, -50.4% (active); in the test with SF-295 CNS, 24.2%; in the test with SF-539 CNS, -71.2% (active); in the test with UACC-257 melanoma, -10% (active); with M14 melanoma it was -67.5% (active).
`CCC1CN2C(=N1)c1ccccc1-c1cc(Cl)ccc12` (centres undefined): the growth with NCI-H23 lung was 23.4%; with NCI-H226 lung, -40.2% (active); with NCI-H322M lung, 28.3%; with HOP-62 NSCLC, 5.88% (active); in the test with NCI-H460 lung, -18.9% (active); with HOP-92 NSCLC, -12.2% (active). Also, the growth in the test on NCI-H522 lung is -28.5% (active); with A549/ATCC NSCLC, -21.7% (active); in the test on 786-0 renal, -35.4% (active); with DU-145 prostate, 17.4%; in the test with K-562 leukemia, 2.32% (active); in the test on MALME-3M melanoma, -4.57% (active). In addition, the growth in the test with MDA-MB-231 breast is 47.9%; in the test with SF-268 CNS, 25%; in the test on SF-295 CNS it was 12%; in the test on SF-539 CNS, 17%; in the test on UACC-257 melanoma, -28.8% (active); with M14 melanoma, 21.7%.
As to `CCC(CC(C)C)Nc1ccc(NC(CC)CC(C)C)cc1` (centres undefined), the growth in the test with NCI-H23 lung is 77.7%; in the test on NCI-H226 lung it was 76.5%; in the test with NCI-H322M lung it was 107%; in the test with HOP-62 NSCLC it was 105%; in the test with NCI-H460 lung, 94.5%; in the test on HOP-92 NSCLC, -13.1% (active). In addition, the growth in the test with NCI-H522 lung is 14.6%; in the test with A549/ATCC NSCLC, 89.2%; in the test with 786-0 renal, 93.1%; in the test with DU-145 prostate, 103%; in the test with K-562 leukemia, -4.28% (active); with MALME-3M melanoma, 97.7%. In addition, the growth was 93.1% with MDA-MB-231 breast; 96.5% in the test on RXF 393 renal; 72.2% in the test on SF-268 CNS; 95.3% in the test with SF-295 CNS; 107% in the test on SF-539 CNS; 92.4% in the test on UACC-257 melanoma. In addition, in the test with M14 melanoma, the growth was 99.4%.
